Reference: PubChem BioAssay (EPA / NIEHS)
The source made the active and inactive calls. The calls were made as follows: active = hit-call score of the fitted dose curve at least 0.9, where 1 is the maximum; inactive = score below 0.9.

Experiments:
Conditions in all cases: primary human HUVEC with PBMC; actives raise or lower the signal
[1] = read-out: Interleukin-1 alpha (IL1a), IL1A (gene 3552); experiment: BSK_LPS_IL1a: BioMAP Diversity Plus: LPS Assay for Interleukin-1 alpha (IL1a) Biomarker Activity (AID 2283080)
How it was run: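 Human umbilical vein endothelial cells co-cultured with peripheral blood mononuclear cells were LPS-stimulated and exposed to test chemicals for 24 h. IL-1 alpha was quantified by ELISA, with bidirectional curve fitting against DMSO as the negative control and baseline.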

[2] = read-out: Monocyte Chemoattractant Protein-1 (MCP1), CCL2 (gene 6347); experiment: BSK_LPS_MCP1: BioMAP Diversity Plus: LPS Assay for Monocyte Chemoattractant Protein-1 (MCP1) Biomarker Activity (AID 2283081);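 as to AC50: secreted MCP-1 protein quantified by ELISA in culture supernatant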
How it was run: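 HUVEC plus PBMC co-culture (human primary cells, LPS system) exposed to test chemical for 24 h; MCP-1 measured by ELISA. Bidirectional curve fitting against DMSO baseline; parallel SRB total-protein staining flags overt cytotoxicity.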

[3] = BSK_LPS_PGE2: BioMAP Diversity Plus: LPS Assay for Prostaglandin E2 (PGE2) Biomarker Activity (AID 2283082);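 as to AC50: secreted prostaglandin E2 measured by ELISA in LPS-stimulated co-culture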
How it was run: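 HUVEC plus human PBMC co-culture stimulated with LPS; secreted PGE2 quantified by ELISA 24 h after chemical dosing. Activity fitted bidirectionally against DMSO baseline; parallel SRB staining (0.1% SRB after 10% TCA fixation, 560 nm) flags overt cytotoxicity.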

[4] = read-out: Macrophage colony-stimulating factor (MCSF), CSF1 (gene 1435); experiment: BSK_LPS_MCSF: BioMAP Diversity Plus: LPS Assay for Macrophage colony-stimulating factor (MCSF) Biomarker Activity (AID 2283083)
How it was run: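 Human umbilical vein endothelial cells co-cultured with peripheral blood mononuclear cells were exposed to compound for 24 h. M-CSF levels were measured by ELISA, and bidirectional curve fitting used DMSO as the negative control and baseline.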

[5] = read-out: Tissue Factor, F3 (gene 2152); experiment: BSK_LPS_TissueFactor: BioMAP Diversity Plus: LPS Assay for Tissue Factor Biomarker Activity (AID 2283084)
How it was run: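 Human umbilical vein endothelial cells co-cultured with peripheral blood mononuclear cells were dosed and stimulated with LPS. Cell-surface CD142 was quantified by ELISA at 24 h. Activity was fitted bidirectionally against DMSO baseline.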

[6] = read-out: Tumor necrosis factor (Homo sapiens) (UniProt P01375); experiment: BSK_LPS_TNFa: BioMAP Diversity Plus: LPS Assay for Tumour Necrosis Factor alpha (TNFa) Biomarker Activity (AID 2283085);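 as to AC50: TNFa protein level quantified by ELISA in the co-culture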
How it was run: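 Human umbilical vein endothelial cells co-cultured with PBMC and stimulated with LPS. TNFa was measured by ELISA 24 h after chemical dosing, fitted bidirectionally relative to DMSO.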

[7] = read-out: Vascular cell adhesion molecule 1 (VCAM1), VCAM1 (gene 7412); experiment: BSK_LPS_VCAM1: BioMAP Diversity Plus: LPS Assay for Vascular cell adhesion molecule 1 (VCAM1) Biomarker Activity (AID 2283086)
How it was run: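 Human umbilical vein endothelial cells co-cultured with PBMC and stimulated with LPS; VCAM-1 measured by ELISA 24 h after dosing. Bidirectional curve fitting against DMSO baseline; cytotoxicity tracked in parallel by SRB total-protein staining.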

CD38, CD38 (gene 952) = experiment: BSK_SAg_CD38: BioMAP Diversity Plus: SAg Assay for CD38 Biomarker Activity (AID 2283087)
How it was run: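 Human HUVEC plus PBMC co-culture stimulated with superantigen; CD38 measured by ELISA 24 h after chemical dosing. Fluorescence read-out, bidirectional fit against DMSO; cytotoxicity tracked in parallel by SRB and Alamar Blue.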

CD40, CD40 (gene 958) = experiment: BSK_SAg_CD40: BioMAP Diversity Plus: SAg Assay for CD40 Biomarker Activity (AID 2283088)
How it was run: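 Human umbilical vein endothelial cells co-cultured with PBMC; CD40 levels measured by ELISA with fluorescence read-out 24 h after chemical dosing. Gain or loss of signal fitted bidirectionally against DMSO baseline.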

CD69, CD69 (gene 969) = experiment: BSK_SAg_CD69: BioMAP Diversity Plus: SAg Assay for CD69 Biomarker Activity (AID 2283089);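 as to AC50: cell surface CD69 protein quantified by ELISA with fluorescence detection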
How it was run: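 Values derive from bidirectional fitting relative to DMSO vehicle. Cells: umbilical vein endothelium plus peripheral blood mononuclear cells, treated 24 h before fluorescent ELISA for CD69.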

Measured: AC50

Chain of Tumor necrosis factor (Homo sapiens) (P01375 whole entry, looked up): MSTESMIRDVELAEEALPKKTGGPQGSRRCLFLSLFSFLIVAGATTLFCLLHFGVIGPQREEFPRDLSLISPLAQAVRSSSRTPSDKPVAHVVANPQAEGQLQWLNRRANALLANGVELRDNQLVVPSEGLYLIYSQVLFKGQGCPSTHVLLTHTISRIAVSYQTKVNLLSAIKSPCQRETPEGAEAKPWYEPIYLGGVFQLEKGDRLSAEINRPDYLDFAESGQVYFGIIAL

COc1cccc(C(=O)NN(C(=O)c2cc(C)cc(C)c2)C(C)(C)C)c1C
inactive: all assays above

CSc1nnc(C(C)(C)C)c(=O)n1N
inactive: all assays above

CC1=NNC(=O)N(/N=C/c2cccnc2)C1
inactive: all assays above

C#CCC1=C(C)C(OC(=O)C2C(C=C(C)C)C2(C)C)CC1=O (configuration not stated)
active: [1] 31.9 µM | [2] 33.4 µM | [3] 3.87 µM | [4] 23.4 µM | [6] 32.9 µM | [7] 14.8 µM | CD38, CD38 (gene 952) 33.7 µM | CD40, CD40 (gene 958) 26.5 µM | CD69, CD69 (gene 969) 29.8 µM
inactive: [5]

CCc1cccc(CC)c1N(COC)C(=O)CCl
inactive: [2] | [3] | [5]
active: [1] 1.06 µM | [4] 13.6 µM | [6] 1.31 µM | [7] 26.9 µM | CD38, CD38 (gene 952) 28.6 µM | CD40, CD40 (gene 958) 20 µM | CD69, CD69 (gene 969) 15.4 µM

CNC(=O)ON=C(SC)C(=O)N(C)C
active: [7] 10.2 µM
inactive: all other assays above

CCC(=O)Nc1ccc(Cl)c(Cl)c1
active: [3] 8.77 µM
inactive: all other assays above

Nc1c(Cl)cc([N+](=O)[O-])cc1Cl
inactive: all assays above

CN(C)C(=O)Nc1cccc(C(F)(F)F)c1
inactive: all assays above

COP(=O)(NC(C)=O)SC (configuration not stated)
not listed: CD38, CD38 (gene 952)
inactive: all other assays above

COc1ccc(C(=CC(=O)N2CCOCC2)c2ccc(Cl)cc2)cc1OC
inactive: [1] | [3] | [5] | [7]
active: [2] 1.25 µM | [4] 12.8 µM | [6] 1.4 µM | CD38, CD38 (gene 952) 17.4 µM | CD40, CD40 (gene 958) 6.93 µM | CD69, CD69 (gene 969) 4.3 µM

CCC(CC)Nc1c([N+](=O)[O-])cc(C)c(C)c1[N+](=O)[O-]
active: [1] 36.1 µM | [2] 20 µM | [4] 18.9 µM | [6] 26.4 µM | [7] 15 µM | CD40, CD40 (gene 958) 20 µM | CD69, CD69 (gene 969) 20 µM
inactive: [3] | [5]

CNC(=O)Oc1cccc2c1OC(C)(C)O2
active: [4] 20 µM | [6] 32.9 µM | [7] 20 µM | CD38, CD38 (gene 952) 35.1 µM
inactive: all other assays above

CCOC(=O)COc1cc(-c2nn(C)c(OC(F)F)c2Cl)c(F)cc1Cl
active: CD69, CD69 (gene 969) 3.97 µM
inactive: all other assays above

CNc1cnn(-c2cccc(C(F)(F)F)c2)c(=O)c1Cl
active: CD38, CD38 (gene 952) 9.82 µM | CD40, CD40 (gene 958) 11.7 µM | CD69, CD69 (gene 969) 29.1 µM
inactive: all other assays above

CCCCOC(=O)[C@@H](C)Oc1ccc(Oc2ccc(C#N)cc2F)cc1
inactive: all assays above

FC(F)C(F)(F)OCC(Cn1cncn1)c1ccc(Cl)cc1Cl (configuration not stated)
active: [3] 2.52 µM | [4] 30.7 µM | [7] 32.8 µM | CD38, CD38 (gene 952) 20 µM | CD69, CD69 (gene 969) 30 µM
inactive: [1] | [2] | [5] | [6]
